From ChEMBL document CHEMBL1157539, “Thousands of chemical starting points for antimalarial lead identification” (Nature, 2010) come the findings set out here.

Molecules are shown by their SMILES.

In the experiment the test system is HepG2. Nature of the experiment: GSK_TCMDC: Percent inhibition of human HepG2 cell line. Test compounds present at 10uM. Type of experiment: functional.
On to `c1ccc(C2=NN=C(c3ccccn3)C3C4CC(C23)C2C3CC(c5ccccc53)C42)nc1` (stereo not drawn), for which the Inhibition was found to be 39%.

`CC(C)CCC[C@@H]([C@@H](CC1CCCCC1)C(=O)N[C@@H](CCCCNC(=O)OCc1ccccc1)C(=O)Nc1nccs1)N(O)C=O`: the Inhibition is recorded as 0%.

On to `Cc1cccc2sc(N(CCCn3ccnc3)C(=O)C=Cc3cccs3)nc12.Cl`, for which the Inhibition is 0%.

Broadly, the Inhibition is the share of the control response that was lost under treatment. A high value points to a response far below the control.
